Results on 44 sequences are retold here after the supplement of paper PMC11417369.

± gives the standard deviation of the averaged measurements. In all, about 25,000 sequences were measured (“ln(normalized median fluorescence intensity)”: median about 8.9, highest 2% from about 10 on). Only a selection was taken, and the highest values are over-represented in it overall.

In this experiment the test system is PfAP2-LT AP2 domain (GST-tagged). The experiment is described as follows: gcPBM binding intensity (ln(normalized median fluorescence intensity)); higher = stronger DNA binding. The procedure, abridged: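 Binding intensity is the highest Masliner-normalised natural-log median intensity over replicate spots in either probe orientation. To obtain it, GST-tagged P. falciparum DNA-binding domains made in E. coli were incubated for 1 h on an Agilent 4 × 180k array of primer-extended double-stranded 36-bp intergenic genomic probes plus negative controls. Detection used Alexa488 anti-GST antibody with scanning at 488 nm.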
As to “AATTTGATTATAAATTGTACATATATATATTAAAAG [XGTACX_site5461]”, the “gcPBM binding intensity (ln)” value is 8.66 ± 0.35. Take “CATATACATATATGTAGTACGTGTTCTTCTATATGA [XGTACX_site8344]”: the “gcPBM binding intensity (ln)” value came to 8.84 ± 0.44. As for “CGGACATACTAACGGACACACGTAAGAAAAAAAAAG [CACACA_site4504]”, the “gcPBM binding intensity (ln)” value came to 9.05 ± 0.64. On to “AAAAGATAAAATTATGCACACATACGAATAATTTTA [CACACA_site8497]”, for which the “gcPBM binding intensity (ln)” value came to 8.92 ± 0.48. In the case of “ATCAGATATATATATTGTACATTTATATATAAATCA [XGTACX_site1960]” it was 8.62 ± 0.46; in that of “ATATATGGGGCGCAGGAAAAGAGTTTTGGAAATAAA [CACACA_negctrl_site1265]”, 8.98 ± 0.55.

As to “TTTATATATAAATAATGTACAAAAAATTTTAAAAAG [XGTACX_site7990]”, the “gcPBM binding intensity (ln)” value stood at 8.39 ± 0.39. For the sequence “AACTGCAAAAAAAGACGTACAAATTATTAATTGCAA [XGTACX_site8929]”, the “gcPBM binding intensity (ln)” value was 8.88 ± 0.54. For “TGAACACAGACAAATACACACAAAAAAAATAAATAA [CACACA_site4298]”, the “gcPBM binding intensity (ln)” value was 9.28 ± 0.57. Regarding “AAATAACATAATAAGGGTACATTAATTTCGATAATG [XGTACX_site835]”, the “gcPBM binding intensity (ln)” value turned out to be 8.77 ± 0.4.

In the case of “TAAATTATAATAAATACACACAAATTATAATTCTAT [CACACA_site3942]”, the “gcPBM binding intensity (ln)” value was 8.79 ± 0.37. “AAAACATACATATATACACACATATATATATATATA [CACACA_site1852]”: the “gcPBM binding intensity (ln)” value is 9.97 ± 0.53.

“CAATGTTGTACATACACACACACAAAAAAAAAATAA [CACACA_site2407]”: the “gcPBM binding intensity (ln)” value was found to be 9.6 ± 0.45.

As for “GCATACATCAAGCACACACACACACGCACACGCACA [CACACA_site6311]”, the “gcPBM binding intensity (ln)” value was found to be 10.2 ± 0.19. As for “TATTTTTTTTCGTAATGTACATAAAAAATGCAAAAA [XGTACX_site8491]”, the “gcPBM binding intensity (ln)” value is 8.27 ± 0.36. As for “TTTTGAAAGTTTTTGTGTCCACATATATTTATATAT [XGTACX_site6563]”, the “gcPBM binding intensity (ln)” value was found to be 8.94 ± 0.44. In the case of “GATATGATTAACTTATGTTATTCTTGATGATTACGT [CACACA_negctrl_site354]” it was 8.86 ± 0.38. Regarding “CACTAAAATAGACACACACACACACGGATATAAATA [CACACA_site7873]”, the “gcPBM binding intensity (ln)” value stood at 10.3 ± 0.29. For the sequence “CATAATACAGATAACACACACAATTATACATAAAAT [CACACA_site5742]”, the “gcPBM binding intensity (ln)” value came to 9.59 ± 0.39.

“CACACGCACGGACACACACACATATAAAATCTATAT [CACACA_site6428]”: the “gcPBM binding intensity (ln)” value stood at 9.85 ± 0.57. On to “AACATACATAAACACACACACACACCCACAGAGACA [CACACA_site4430]”, for which the “gcPBM binding intensity (ln)” value was determined as 10.29 ± 0.035. In the case of “AATTAACAAAGACACACACACACACGCACAAAAAAA [CACACA_site6388]”, the “gcPBM binding intensity (ln)” value worked out at 10.2. Then “TATTTATATTTATATACACACATACATATTTATATT [CACACA_site6535]”, with 9.1 ± 0.4; and “AAAATTATATGTAATTGTACGGAATTATATACGCAA [XGTACX_site2048]”, with 8.72 ± 0.41. Regarding “TTAAATAAGTAATTATGTACATATAATATTCTTTAT [XGTACX_site5280]”, the “gcPBM binding intensity (ln)” value came out at 8.6 ± 0.42. As to “AAAGGTTTATCTGATACACACATAAGTGATCAGGTT [CACACA_site6233]”, the “gcPBM binding intensity (ln)” value came out at 8.83 ± 0.33. For “GCTAAAAGTATATGCACACACATATAGATGCACATA [CACACA_site6868]”, the “gcPBM binding intensity (ln)” value is 9.34 ± 0.33. “ATATATCAAAATAATTGTACAAATTTTATATAATTT [XGTACX_site7249]”: the “gcPBM binding intensity (ln)” value stood at 8.53 ± 0.47. As to “AGCAGACACCAACACACACACATATATATATATATA [CACACA_site337]”, the “gcPBM binding intensity (ln)” value was determined as 10.4 ± 0.13. In the case of “TTCTTTTTAAATTACACACACATATATATATGTATA [CACACA_site3515]” it was 9.32 ± 0.41. In the case of “AAAAAATACAAACACACACACACACCCATATATATA [CACACA_site3560]” it was 10.21 ± 0.057; in that of “CATACTCACCAACACACACACACACCCATATAGAAT [CACACA_site592]”, 10.2 ± 0.28.

For “AAAAAAACATAAAATACACACAACCTTAAGAATGTA [CACACA_site3293]”, the “gcPBM binding intensity (ln)” value was determined as 9.12 ± 0.38. “TATACAGATAAATACACACACACATATATATATATA [CACACA_site4845]”: the “gcPBM binding intensity (ln)” value stood at 10.3 ± 0.25. Regarding “CCAACATGCCCACGCACACACAAAAAAAGCATGCAT [CACACA_site4217]”, the “gcPBM binding intensity (ln)” value came to 9.51 ± 0.4.

“GAGAAAAATAAATACACACACATAAATAAATACATA [CACACA_site5102]”: the “gcPBM binding intensity (ln)” value was found to be 9.74 ± 0.42. Then “AACAAACACGGACACACACACACACTAGAATGATTA [CACACA_site5364]”, with 10.2 ± 0.31. With “TAATTATGCGGACACACACACACACCCAACTAAAAA [CACACA_site5427]”, the “gcPBM binding intensity (ln)” value came out at 9.9 ± 0.26. With “ACACATACTAAAATGTTGTGAAATATGATAATGTGA [CACACA_negctrl_site851]”, the “gcPBM binding intensity (ln)” value stood at 9.11 ± 0.47. In the case of “ATAAAACCAACATAGAGTACAGATCGACTATGTTTC [XGTACX_site4329]”, the “gcPBM binding intensity (ln)” value came to 9.05 ± 0.47. For the sequence “TACACCCATGGACACACACACACGCATAAAAAAAAA [CACACA_site4933]”, the “gcPBM binding intensity (ln)” value came to 9.85 ± 0.58.

On to “AACACCCAAAAACACACACACATACATACATACATA [CACACA_site4411]”, for which the “gcPBM binding intensity (ln)” value was found to be 9.8 ± 0.23. In the case of “TTTATTAATAAACACACACACACACCCAAAATAAAA [CACACA_site7966]”, the “gcPBM binding intensity (ln)” value came out at 10.2 ± 0.18. As to “AACATATATAAATACACACACATATATATATGAAAT [CACACA_site4312]”, the “gcPBM binding intensity (ln)” value came to 9.51 ± 0.26.
